# Source: PubChem BioAssay
# Activity calls are given as the source filed them.
# Key:
# [1] = A549 cell viability effects, profiling panel, calcein-AM fluorescence, 48 h, basal (AID 1162); settings: higher = more signal; note: test concentration not given here
# [2] = adipocyte viability effects, profiling panel, cell-based, 3T3-L1 adipocytes, calcein-AM fluorescence, 48 h, basal (AID 1163); settings: 3T3-L1 adipocytes viability, higher = more signal; note: test concentration not given here
# [3] = HepG2 cell viability effects, profiling panel, calcein-AM fluorescence, 48 h, basal (AID 1164); settings: higher = more signal; note: test concentration not given here
# [4] = MM1S cell viability effects, profiling panel, calcein-AM fluorescence, 48 h, basal (AID 1165); settings: higher = more signal;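 note: viability of MM1S multiple myeloma cells under basal unstimulated conditions; test concentration not given here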
# [5] = basal RPMI8226 viability, no added stimulus, profiling panel, cell-based, calcein-AM fluorescence, 48 h, PK04 Diversity Set (AID 1166); settings: RPMI8226 myeloma viability, higher = more signal;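 note: cells grown under basal conditions without added stimulus; test concentration not given here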
# [6] = basal HepG2 mitochondrial membrane potential changes, profiling panel, cell-based, JC-1 fluorescence, 24 h, 100 nL compound (AID 1167); settings: higher = more signal; note: test concentration not given here
# [7] = basal 3T3-L1 adipocyte mitochondrial potential changes, profiling panel, cell-based, JC-1 fluorescence, 3T3-L1 adipocytes, 24 h, 100 nL compound (AID 1168); settings: JC-1 mitochondrial fluorescence, higher = more signal, called active from +8 up or from −8 down; note: test concentration not given here
# [8] = basal RPMI8226 mitochondrial membrane potential changes, profiling panel, cell-based, JC-1 fluorescence, 24 h, 100 nL compound (AID 1169); settings: RPMI8226 myeloma, JC-1 mitochondrial potential fluorescence, higher = more signal; note: test concentration not given here
# [9] = basal MM1S mitochondrial membrane potential changes, profiling panel, cell-based, JC-1 fluorescence, 24 h, 100 nL compound (AID 1170); settings: higher = more signal; note: test concentration not given here
# [10] = A549 lung cancer cell viability effects, profiling panel, resazurin fluorescence, 24 h, PK04 Diversity Set (AID 1171); settings: higher = more signal, called active from +8 up or from −8 down; note: test concentration not given here
# [11] = HepG2 liver cancer cell viability effects, profiling panel, resazurin fluorescence, 24 h, PK04 Diversity Set (AID 1172); settings: higher = more signal; note: test concentration not given here
# [12] = basal S. cerevisiae growth modulation, no modifier, primary screen, OD600, strain BY4716, 24 h, basal condition (AID 1173); settings: OD600, 24 h, higher = more signal, called active from +8 up or from −8 down
# [13] = MM1S myeloma cell viability, profiling panel, resazurin fluorescence, basal, 24 h, PK04 Diversity Set (AID 1174); settings: higher = more signal, called active from +8 up or from −8 down;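 note: MM1S multiple myeloma cell line; test concentration not given here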
# [14] = molecular target: Dihydroorotate dehydrogenase (quinone), mitochondrial (Plasmodium falciparum (isolate 3D7)) (UniProt Q08210); experiment: PfDHODH enzyme inhibitors, primary screen, biochemical, C-terminal His tag, absorbance 600 nm (AID 1175); settings: DCIP absorbance 600 nm, higher = more signal, called active from +8 up or from −8 down;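 note: recombinant parasite enzyme with a five histidine tag at its C terminus; test concentration not given here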
# Dihydroorotate dehydrogenase (quinone), mitochondrial (Plasmodium falciparum (isolate 3D7)), sequence (Q08210 whole entry, looked up): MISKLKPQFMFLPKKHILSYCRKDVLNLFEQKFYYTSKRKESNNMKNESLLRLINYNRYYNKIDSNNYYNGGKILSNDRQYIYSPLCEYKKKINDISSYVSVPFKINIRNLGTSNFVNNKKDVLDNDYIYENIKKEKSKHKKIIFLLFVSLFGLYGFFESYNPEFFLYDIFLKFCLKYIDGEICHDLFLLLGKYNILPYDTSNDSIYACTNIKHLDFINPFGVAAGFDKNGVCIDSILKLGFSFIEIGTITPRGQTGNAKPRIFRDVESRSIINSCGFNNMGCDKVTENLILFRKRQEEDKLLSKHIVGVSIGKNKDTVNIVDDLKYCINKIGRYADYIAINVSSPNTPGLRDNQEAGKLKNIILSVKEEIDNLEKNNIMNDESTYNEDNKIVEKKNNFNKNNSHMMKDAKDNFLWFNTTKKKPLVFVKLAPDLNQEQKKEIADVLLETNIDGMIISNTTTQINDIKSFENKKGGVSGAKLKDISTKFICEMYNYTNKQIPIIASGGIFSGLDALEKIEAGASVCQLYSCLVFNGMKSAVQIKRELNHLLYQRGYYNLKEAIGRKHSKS
# [15] = S. cerevisiae RM11-1a growth modifiers, primary screen, strain RM11-1a, OD600, basal, 24 h (AID 1177); settings: OD600, 24 h, higher = more signal, called active from +8 up or from −8 down;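 note: cultures grown under basal conditions with no added stressor; test concentration not given here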
# [16] = E. coli acrAB mutant growth effects, primary screen, E. coli filamentation inducers, strain DRC39, OD650, 24 h (AID 1178); settings: higher = more signal, called active from +8 up or from −8 down;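 note: growth measured as culture turbidity by optical density at 650 nm; test concentration not given here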
# [17] = E. coli acrAB mutant growth effects, primary screen, E. coli filamentation inducers, strain DRC39, OD650, 48 h (AID 1179);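 note: screen aims at cell division blockers that make cells filament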; settings: E. coli DRC39 delta-acrAB growth, higher = more signal, called active from +8 up or from −8 down
# [18] = RPMI8226 myeloma cell viability, profiling panel, resazurin fluorescence, basal, 24 h, PK04 Diversity Set (AID 1180); settings: higher = more signal;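 note: RPMI8826 multiple myeloma cell line at 5000 cells per well; test concentration not given here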
# [19] = molecular target: E3 ubiquitin-protein ligase XIAP (Homo sapiens) (UniProt P98170); experiment: XIAP binders, primary screen, biophysical, small-molecule microarray, fluorescence 635 nm (AID 1181); settings: small-molecule microarray binding, higher = more signal;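 note: score merges 667 nm emission and signal to noise over triplicate slides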
# E3 ubiquitin-protein ligase XIAP (Homo sapiens), sequence (P98170 whole entry, looked up): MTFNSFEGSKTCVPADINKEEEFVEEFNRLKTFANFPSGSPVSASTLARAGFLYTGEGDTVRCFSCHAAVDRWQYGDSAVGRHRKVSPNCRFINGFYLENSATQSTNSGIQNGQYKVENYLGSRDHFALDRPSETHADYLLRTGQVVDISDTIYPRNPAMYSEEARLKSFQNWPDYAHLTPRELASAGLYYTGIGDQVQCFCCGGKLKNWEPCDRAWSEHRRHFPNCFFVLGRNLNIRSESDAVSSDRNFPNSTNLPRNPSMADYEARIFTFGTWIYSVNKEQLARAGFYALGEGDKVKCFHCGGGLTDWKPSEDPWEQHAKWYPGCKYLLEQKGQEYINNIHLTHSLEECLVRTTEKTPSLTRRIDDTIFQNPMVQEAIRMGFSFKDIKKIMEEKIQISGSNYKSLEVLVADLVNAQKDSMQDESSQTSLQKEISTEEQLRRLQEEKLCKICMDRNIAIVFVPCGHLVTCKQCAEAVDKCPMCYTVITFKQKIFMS
smiles,measurement,setting,value
CO[C@@H]1COC(=O)CC=C[C@@H](C)[C@H](OC)COC(=O)CC=C[C@H]1C,z-score,[1],0.275
same,z-score,[2],0.793
same,z-score,[3],1.14
same,z-score,[4],-1.03
same,z-score,[5],0.834
same,z-score,[6],0.692
same,z-score,[7],0.502 (inactive)
same,z-score,[8],-0.793
same,z-score,[9],1.21
same,z-score,[10],0.756 (inactive)
same,z-score,[11],0.994
same,z-score,[12],-1.43 (inactive)
same,z-score,[13],0.176 (inactive)
same,composite z-score,[14],-0.136 (inactive)
same,z-score,[15],-0.658 (inactive)
same,z-score,[16],0.642 (inactive)
same,z-score,[17],0.505 (inactive)
same,z-score,[18],0.854
same,composite z-score,[19],0.0891
CCCNC(=O)[C@@]1(Sc2ccc(C)cc2)CC(=O)N(Cc2ccccc2Cl)[C@@H]1c1ccc(CO)cc1,z-score,[1],0.648
same,z-score,[2],2.79
same,z-score,[3],-0.597
same,z-score,[4],0.189
same,z-score,[5],0.154
same,z-score,[6],0.00317
same,z-score,[7],0.0754 (inactive)
same,z-score,[8],0.653
same,z-score,[9],0.368
same,z-score,[10],0.644 (inactive)
same,z-score,[11],-0.48
same,z-score,[12],-0.573 (inactive)
same,z-score,[13],1.12 (inactive)
same,composite z-score,[14],-3.67 (inactive)
same,z-score,[15],-2.58 (inactive)
same,z-score,[16],1.23 (inactive)
same,z-score,[17],0.337 (inactive)
same,z-score,[18],1.13
same,composite z-score,[19],0.105
C=CC[C@]1(C(=O)NCC(O)CO)N=C(c2ccc(OCCCO)cc2)O[C@H]1c1ccccc1 (stereo partly specified),z-score,[1],0.495
same,z-score,[2],0.991
same,z-score,[3],0.417
same,z-score,[4],-0.176
same,z-score,[5],0.213
same,z-score,[6],-0.0851
same,z-score,[7],-0.386 (inactive)
same,z-score,[8],-0.895
same,z-score,[9],0.334
same,z-score,[10],0.912 (inactive)
same,z-score,[11],0.766
same,z-score,[12],-1.49 (inactive)
same,z-score,[13],0.776 (inactive)
same,composite z-score,[14],-0.537 (inactive)
same,z-score,[15],-1.07 (inactive)
same,z-score,[16],1.44 (inactive)
same,z-score,[17],0.199 (inactive)
same,z-score,[18],1.01
same,composite z-score,[19],-0.0102
C=CCN1C(=O)[C@@]2(O[C@@H](CCn3cc([C@H](O)c4ccccc4)nn3)[C@H]([Si](C)(C)c3ccc(OC)cc3)[C@H]2C)c2cc(N3CCOC3=O)ccc21,z-score,[1],-0.873
same,z-score,[2],3.06
same,z-score,[3],-1.2
same,z-score,[4],-1.81
same,z-score,[5],-1.93
same,z-score,[6],1.09
same,z-score,[7],1.92 (inactive)
same,z-score,[8],-0.376
same,z-score,[9],0.753
same,z-score,[10],-1.97 (inactive)
same,z-score,[11],-0.555
same,z-score,[12],-1.5 (inactive)
same,z-score,[13],-0.365 (inactive)
same,composite z-score,[14],-1.47 (inactive)
same,z-score,[15],-1.57 (inactive)
same,z-score,[16],1.41 (inactive)
same,z-score,[17],0.391 (inactive)
same,z-score,[18],-1.24
same,composite z-score,[19],0.076
C=C(COC)/C(=C/C[C@@H](OC(C)=O)c1cccc(OCCO)c1)c1cc(C(=O)OC)ccc1OC,z-score,[1],1.1
same,z-score,[2],-0.412
same,z-score,[3],0.409
same,z-score,[4],-1.29
same,z-score,[5],0.0922
same,z-score,[6],3.3
same,z-score,[7],1.2 (inactive)
same,z-score,[8],0.127
same,z-score,[9],-0.466
same,z-score,[10],1.49 (inactive)
same,z-score,[11],1.21
same,z-score,[12],-1.57 (inactive)
same,z-score,[13],0.49 (inactive)
same,composite z-score,[14],-0.733 (inactive)
same,z-score,[15],-0.489 (inactive)
same,z-score,[16],2.1 (inactive)
same,z-score,[17],1.47 (inactive)
same,z-score,[18],0.938
same,composite z-score,[19],0.155
CC(=O)Nc1ccc([C@H]2[C@H](C)CC[C@H]3C(=O)N4[C@@H](CC[C@@H](C)[C@@H]4c4ccc(NC(C)=O)cc4)C(=O)N32)cc1,z-score,[1],1.04
same,z-score,[2],1.1
same,z-score,[3],0.277
same,z-score,[4],-0.715
same,z-score,[5],-0.439
same,z-score,[6],-1.16
same,z-score,[7],-0.183 (inactive)
same,z-score,[8],-0.365
same,z-score,[9],-0.559
same,z-score,[10],0.553 (inactive)
same,z-score,[11],1.23
same,z-score,[12],-1.08 (inactive)
same,z-score,[13],-0.269 (inactive)
same,composite z-score,[14],0.124 (inactive)
same,z-score,[15],0.897 (inactive)
same,z-score,[16],1.22 (inactive)
same,z-score,[17],0.141 (inactive)
same,z-score,[18],0.868
same,composite z-score,[19],-0.0204
C[C@H]1COC(=O)[C@@H]2CCCN2C(=O)[C@@H](C)COC(=O)[C@@H]2CCCN2C1=O,z-score,[1],0.507
same,z-score,[2],0.442
same,z-score,[3],-0.178
same,z-score,[4],0.323
same,z-score,[5],-0.0243
same,z-score,[6],0.799
same,z-score,[7],0.085 (inactive)
same,z-score,[8],-0.108
same,z-score,[9],0.0551
same,z-score,[10],1.5 (inactive)
same,z-score,[11],0.678
same,z-score,[12],-0.978 (inactive)
same,z-score,[13],0.93 (inactive)
same,composite z-score,[14],-0.0223 (inactive)
same,z-score,[15],-0.691 (inactive)
same,z-score,[16],0.825 (inactive)
same,z-score,[17],-0.0322 (inactive)
same,z-score,[18],0.73
same,composite z-score,[19],-0.294
C=C[C@H](OC)[C@@H](OC(=O)Nc1ccc(SC)cc1)c1ccc(OC)c(O)c1,z-score,[1],1.73
same,z-score,[2],0.182
same,z-score,[3],0.907
same,z-score,[4],0.898
same,z-score,[5],0.524
same,z-score,[6],0.163
same,z-score,[7],1.15 (inactive)
same,z-score,[8],0.412
same,z-score,[9],0.761
same,z-score,[10],0.595 (inactive)
same,z-score,[11],1.06
same,z-score,[12],-1.14 (inactive)
same,z-score,[13],0.7 (inactive)
same,composite z-score,[14],-0.768 (inactive)
same,z-score,[15],-1.55 (inactive)
same,z-score,[16],1.51 (inactive)
same,z-score,[17],1.93 (inactive)
same,z-score,[18],0.933
same,composite z-score,[19],-0.0773
CCN1C(C)=C(C(=O)OC)[C@@H](c2ccccc2)N2C(=O)[C@](O)(C(=O)OC)[C@@H](c3ccccc3)C(C(=O)c3ccccc3)=C12,z-score,[1],0.804
same,z-score,[2],0.439
same,z-score,[3],0.534
same,z-score,[4],0.144
same,z-score,[5],-0.623
same,z-score,[6],4.64
same,z-score,[7],0.454 (inactive)
same,z-score,[8],-0.602
same,z-score,[9],0.229
same,z-score,[10],2.64 (inactive)
same,z-score,[11],2.22
same,z-score,[12],-3.46 (inactive)
same,z-score,[13],1.06 (inactive)
same,composite z-score,[14],0.208 (inactive)
same,z-score,[15],-0.785 (inactive)
same,z-score,[16],1.55 (inactive)
same,z-score,[17],1.39 (inactive)
same,z-score,[18],1.57
same,composite z-score,[19],-0.101
